From PubChem BioAssay
An excerpt weighted towards active compounds, which were near 11% of everything screened.
PNC assembly inh: High Content Assay for Compounds that inhibit the Assembly of the Perinucleolar Compartment; 140,000 tested, 3.1% active; PC3M PTB-GFP, PNC prevalence imaging, 16 h; stronger effect = lower value; activity change (PNC), negative = inhibition, % at 10 µM;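 active means readout at or below -70, meaning at least 70% loss of cells showing the perinucleolar compartment, a nuclear body marking cancer cells; inconclusive means readout between -30 and a set limit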
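PC3M cells stably expressing PTB-GFP, 750–1000 cells/well, treated 16 h at 37 °C with compound (23 nl of library stock), in duplicate. After paraformaldehyde fixation and Hoechst stain, imaged at 20x; PNC prevalence scored by image analysis.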
HTT ATP protect: qHTS Multiplex Assay to Identify Dual Action Probes in a Cell Model of Huntington: Cytoprotection (ATP) | PC12 HTT-Q103 induced, cytoprotection, ATP luminescence, 40 h | Potency, µM (top dose mostly 56.4 µM), most hits filed as activators | 230,000 tested, 0.14% active | AID 1471, 2008; active means well fitted curve in the direction sought with a large enough effect; inconclusive means small, poorly fitted or top-dose-only effect, or another doubt; inactive means no such curve, though single readings can be large; an effect the other way counts as inactive or inconclusive; further: nearly all actives have a fitted effect of over 45% in size
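Compounds added alongside 100 nM tebufenozide, which induces toxic Q103 huntingtin exon 1-GFP in stable PC12 cells; surviving cells quantified by luminescent ATP measurement. Medium: phenol red-free DMEM, 5% equine and 5% calf serum.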
HPGD inh: qHTS Assay for Inhibitors of HPGD (15-Hydroxyprostaglandin Dehydrogenase) | purified HPGD, NADH fluorescence kinetic, PGE2 substrate | Potency, µM, most hits filed as inhibitors | 150,000 tested, 4.3% active | AID 894, 2007
Target sequence (P15428 whole entry, looked up): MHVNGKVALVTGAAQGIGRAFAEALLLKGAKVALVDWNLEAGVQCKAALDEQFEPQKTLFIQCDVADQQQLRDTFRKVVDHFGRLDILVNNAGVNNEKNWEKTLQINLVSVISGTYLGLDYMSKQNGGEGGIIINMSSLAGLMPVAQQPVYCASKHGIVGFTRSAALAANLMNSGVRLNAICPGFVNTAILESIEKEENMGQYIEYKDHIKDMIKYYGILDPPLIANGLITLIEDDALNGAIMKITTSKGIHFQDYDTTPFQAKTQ
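20 nM HPGD preincubated 15 min at room temperature with compound in 50 mM Tris-HCl pH 8, 0.01% Tween 20. Started with 1 mM NAD+ and 30 uM prostaglandin E2; NADH fluorescence (360/450 nm) read 5 times over 30-s intervals, last minus first.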
HttQ103 aggreg: qHTS Multiplex Assay to Identify Dual Action Probes in a Cell Model of Huntington: Aggregate Formation (GFP); PC12 HttQ103-GFP aggregates, Acumen cytometry, 40 h; Potency, µM (titrated, usually from 46.1 µM), actives largely listed as inhibitors; 220,000 tested, 1.1% active; active means well fitted curve in the direction sought with a large enough effect; inconclusive means small, poorly fitted or top-dose-only effect, or another doubt; inactive means no such curve, though single readings can be large; an effect the other way counts as inactive or inconclusive; further: nearly all actives have a fitted effect of over 60% in size
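Ecdysone-promoter PC12 model expressing HTT exon 1 Q103 fused to GFP, induced by tebufenozide at 100 nM final. Compounds titrated; aggregates sized 1–25 µm scored on a 488 nm laser cytometer.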
GoLoco inh red: qHTS Assay for Inhibitors of RGS12 GoLoco Motif Activity (Red Fluorophore); Guanine nucleotide-binding protein G(i) subunit alpha-1 (Homo sapiens), P63096; Gai1:RGS12 GoLoco peptide FP, rhodamine, 10 min; Potency, µM (series often up to 61.6 µM), usual class: inhibitors; 230,000 tested, 0.44% active; AID 880, 2007; active means well fitted inhibition curve with a large enough effect, not every such curve was filed as active; inactive means no such curve, though single readings can be large or run the other way; further: nearly all actives have a fitted effect of over 30% in size
ALDH1A1 block: qHTS Assay for Inhibitors of Aldehyde Dehydrogenase 1 (ALDH1A1); Aldehyde dehydrogenase 1A1 (Homo sapiens), P00352; 220,000 tested, 7.3% active; Potency, µM (series often up to 75.3 µM), most hits filed as inhibitors; Purified ALDH1A1, NADH fluorescence, propionaldehyde substrate
Target sequence (P00352 whole entry, looked up): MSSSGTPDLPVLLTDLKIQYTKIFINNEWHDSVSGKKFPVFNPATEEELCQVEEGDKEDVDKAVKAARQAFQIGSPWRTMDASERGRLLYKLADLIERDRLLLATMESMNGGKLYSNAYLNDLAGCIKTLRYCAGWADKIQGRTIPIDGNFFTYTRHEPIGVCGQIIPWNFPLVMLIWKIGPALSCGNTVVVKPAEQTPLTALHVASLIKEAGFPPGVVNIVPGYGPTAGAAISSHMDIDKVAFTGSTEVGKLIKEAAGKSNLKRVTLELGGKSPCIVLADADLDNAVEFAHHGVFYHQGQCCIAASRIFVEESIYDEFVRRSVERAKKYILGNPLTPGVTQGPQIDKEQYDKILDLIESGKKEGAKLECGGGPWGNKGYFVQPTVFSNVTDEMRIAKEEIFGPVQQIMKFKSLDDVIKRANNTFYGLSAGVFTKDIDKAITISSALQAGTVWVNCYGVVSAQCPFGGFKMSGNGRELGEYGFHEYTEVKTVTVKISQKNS
A number is an active result; – = inactive; ? = inconclusive; · = no result shown; [ ] = dose if it differs, or a comment. Unless noted, the call rests on the fitted dose curve; in most records, active means well fitted inhibition curve with a large enough effect (not every such curve was filed as active); inconclusive means small, poorly fitted or top-dose-only effect, or another doubt; inactive means no such curve, though single readings can be large or run the other way.

SMILES	PNC assembly inh	HTT ATP protect	HPGD inh	HttQ103 aggreg	GoLoco inh red	ALDH1A1 block
CN(C)S(=O)(=O)c1cccc(NC(=S)Nc2cccc3cnccc23)c1	·	–[10 µM]	·	?	–	7.9µM
CCOc1ccc(C(=O)NC(=S)Nc2ccccc2OC)cc1[N+](=O)[O-]	–	–[0.074 µM]	–	–	–	8.9µM
c1nc(N2CCC3(CC2)OCCO3)c2c3c(sc2n1)CCCC3	–	–[0.074 µM]	–	–[9.22 µM]	–	?
Cc1cc(N2CCC(C)CC2)c(F)cc1[N+](=O)[O-]	–	–[10 µM]	–	–	–	10µM
COC(=O)c1ccc(NC(=O)CN(c2ccc(C)cc2)S(=O)(=O)c2c(C)nn(C)c2C)cc1	–	–	?	–	–	–
CN(C)S(=O)(=O)c1cccc(NC(=S)Nc2ccc3cn[nH]c3c2)c1	·	–	·	–	–	22µM
Cc1ccc(SCc2[nH]nc3c2C2(C(=O)Nc4ccc([N+](=O)[O-])cc42)C(C#N)=C(N)O3)cc1 (stereo not given)	–	–	–	?	–	13µM
N=c1sccn1CC(=O)Nc1ccc(SC(F)F)cc1	·	–[10 µM]	·	–	–	?
O=C(CNC(=S)N(Cc1ccccc1)Cc1ccccc1F)NCCc1ccccc1	·	–	·	?	–	?
CCCN(CCC)S(=O)(=O)c1ccc(C(=O)N2CCC(=O)c3ccccc32)cc1	–	–	–	–	–	18µM
COc1cccc(Nc2ncc3nc(CCc4ccccc4)c(=O)n(C[C@H]4CCCO4)c3n2)c1	·	–	?	·	–	25µM
Cc1c(Br)cc(C(=O)OC2CCN(C)CC2)c(C)c1C	–	–	–	–	–	–
C=CCNC(=O)c1ccc2nc(-c3ccccc3)c(-c3ccccc3)nc2c1	–	–	?	–	–	?
O=C(CSc1nnc(-c2ccncc2)n1-c1ccc(F)cc1)NC(=O)NCc1ccco1	–	–[10 µM]	–	–	–	25.1µM
CC(C)NC(=O)c1cc(C(=O)c2cc(Cl)ccc2O)coc1=N	–	–	?	7.94µM	–	?
COc1ccc(CC(=O)Nc2ccc(C(=O)NC(C)(C)C)cc2)cc1OC	·	–	·	–[9.22 µM]	–	–
CC1CCN(C(=O)CSc2nnc(CN3CCOCC3)n2-c2ccccc2)CC1	?	–	–	–	–	1.26µM
COc1cc(/C=C2\C(=O)N(c3ccccc3)N=C2C)ccc1Oc1ccc([N+](=O)[O-])cc1[N+](=O)[O-]	–	–[10 µM]	12.6µM	–	–	?
CCOC(=O)c1c(C)oc(NC(=O)COc2ccc(Cl)cc2C)c1C#N	–	–	32µM	–	–	?
Oc1ccc2c(c1-c1c(O)c(Br)cc3c1CCCC3)CCCC2	·	–	–	·	–	–
O=c1c2cnn(-c3ccccc3)c2nnn1/N=C/c1cccnc1	–	–	–	–	–	0.398µM
CCCC/C(C)=N/NC(=O)c1cn(-c2ccccc2)nc1-c1ccccc1	–	–[10 µM]	–	–	–	0.56µM
CSc1nc(-c2ccccc2)nc(N2CCCC2)c1C(C)=O	–	–	20µM	–	–	–
O=C(CCC(NC(=O)OCc1ccccc1)C(=O)OCc1ccccc1)NCC(=O)OCc1ccccc1 (stereo not given)	–	–[1.9 µM]	–	–	–	–
O=C(/C=C/c1ccccc1[N+](=O)[O-])OCC(=O)c1ccccc1	·	–[10 µM]	·	–	–	?
SMILES	PNC assembly inh	HTT ATP protect	HPGD inh	HttQ103 aggreg	GoLoco inh red	ALDH1A1 block
CC1CN(C(=O)N(C)C)CCN1C(=O)N(C)C (stereo not given)	-126.5	–	–	–	–	–
O=C(O)c1ccccc1C(=O)Nc1n[nH]c(=S)s1	–	–	8.9µM	–	–	6.3µM
CS(=O)(=O)Nc1ccc(C2=NN(C(=O)c3ccco3)C(c3cccc(F)c3)C2)cc1 (stereo not given)	·	–	·	–	–	14µM
CCCc1[nH]n(-c2nc3ccccc3s2)c(=O)c1C=NCCCN(CC)CC	·	–[10 µM]	·	–[9.22 µM]	–	–
CCN(CC)CCC(=O)N1c2ccccc2Sc2ccc(C(F)(F)F)cc21	·	–	·	–	·	·
O=C(/C=C\c1ccc(O)c(O)c1)OCCc1ccccc1	·	–[1.9 µM]	·	·	·	·
O=C(CCCNS(=O)(=O)c1cccc2nsnc12)NCc1ccc(Cl)cc1	–	–	–	–	–	?
COc1ccc(NS(=O)(=O)c2ccc(N/N=C(\C)c3ccncc3)c([N+](=O)[O-])c2)cc1	–	–[0.074 µM]	6.3µM	–	–	–
Cc1ccc(NC(=O)c2cnccn2)cc1	·	–	·	–	–	–
CCOc1cccc(OCCn2cnc3ccccc3c2=O)c1	-90.7	–[10 µM]	–	–	–	–
COC(=O)[C@@]1(Cc2ccc(OC)cc2)[C@@H]2C(=CC(=O)[C@H]2CC(=O)C(=O)N(C)C)CN1C(=O)c1ccccc1	–	?	–	?	–	–
O=C(Cn1cnc2ccccc2c1=O)Nc1ccc(-c2nnc3n2CCCCC3)cc1	–	–	13µM	–	–	14µM
Cc1ccc(NC(=O)CCCC(=O)O)c(Br)c1	–	–	–	–	–	–
O=C(CNC(=O)c1ccco1)OCC(=O)c1ccc(Cl)cc1Cl	·	?	·	–[9.22 µM]	–	–
Cc1ccc(CN2C(=O)N/C(=C\c3ccc(N4CCOCC4)cc3)C2=O)cc1	–	–[10 µM]	–	–	–	–
Cc1c(Cl)cccc1NC(=O)CSc1nc2c(c(=O)[nH]1)CCCC2	–	·	–	–	–	–
CCNC(=S)N/N=C1\CCCCc2ccccc21	–	·	–	–	–	?
CCOc1ccccc1C1CC(c2ccc(Br)cc2)Nc2nc(N)nn21 (stereo not given)	-114	–	?	–	–	–
COc1ccc(CCCc2n[nH]c(=S)o2)cc1C	·	–	·	–	–	8.9µM
N#Cc1c(NC(=O)C2CC(c3ccccc3O)=NO2)sc2c1CCC2 (stereo not given)	–	–[10 µM]	25µM	–	–	11µM
CC(=O)O[C@@H]1C[C@]2(C)[C@H](C[C@@H](O)[C@H]3[C@@]4(C)CC[C@@H](O)[C@@H](C)[C@@H]4CC[C@@]32C)/C1=C(\CCC=C(C)C)C(=O)O	·	–[1.9 µM]	·	·	·	·
Cc1ccc(C2CC(C(F)(F)F)n3nc(C(=O)NCc4c(C)nn(C)c4C)c(Cl)c3N2)cc1 (stereo not given)	–	–	–	12.6µM	–	–
Cc1c(C)c2cc(Cl)c(O)c(CN(C)C)c2oc1=O	?	–	?	–	–	?
CC1CCC2(CC1)NC(=O)N(CC(=O)Nc1ccccc1-c1ccccc1)C2=O (stereo not given)	·	–	·	–	–	–
